# Test results taken from PubChem BioAssay.
# Active and inactive are the calls of the source. Unless noted, how the calls were made is not given here.
# What was measured:
# [1] = anti-His antibody binders, primary screen, artefact control for SMM control protein annotation, biochemical, small-molecule microarray, 635 nm fluorescence (AID 1128); conditions: anti-His Alexa647 antibody binding, higher = more signal;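 further: score merges feature fluorescence with signal-to-noise for each printed compound spot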
# [2] = tested on: Human papillomavirus type 1a E7 protein (residues 1-88); experiment: HPV1a E7 small-molecule binders, primary screen, biochemical, small-molecule microarray, residues 1-88, 635 nm (AID 1129); conditions: small-molecule microarray binding, fluorescence 635 nm; higher = more signal
# [3] = molecular target: Focal adhesion kinase 1 (Homo sapiens) (UniProt Q05397); experiment: small-molecule microarray binders of FAK, primary screen, biochemical, 635/667 nm fluorescence, BSA, DTT (AID 1130); conditions: PTK2 binding, 635 nm fluorescence, higher = more signal;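 further: composite of spot emission at 667 nm and signal to noise over triplicate slides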
# Sequence of Focal adhesion kinase 1 (Homo sapiens) (Q05397 whole entry, looked up): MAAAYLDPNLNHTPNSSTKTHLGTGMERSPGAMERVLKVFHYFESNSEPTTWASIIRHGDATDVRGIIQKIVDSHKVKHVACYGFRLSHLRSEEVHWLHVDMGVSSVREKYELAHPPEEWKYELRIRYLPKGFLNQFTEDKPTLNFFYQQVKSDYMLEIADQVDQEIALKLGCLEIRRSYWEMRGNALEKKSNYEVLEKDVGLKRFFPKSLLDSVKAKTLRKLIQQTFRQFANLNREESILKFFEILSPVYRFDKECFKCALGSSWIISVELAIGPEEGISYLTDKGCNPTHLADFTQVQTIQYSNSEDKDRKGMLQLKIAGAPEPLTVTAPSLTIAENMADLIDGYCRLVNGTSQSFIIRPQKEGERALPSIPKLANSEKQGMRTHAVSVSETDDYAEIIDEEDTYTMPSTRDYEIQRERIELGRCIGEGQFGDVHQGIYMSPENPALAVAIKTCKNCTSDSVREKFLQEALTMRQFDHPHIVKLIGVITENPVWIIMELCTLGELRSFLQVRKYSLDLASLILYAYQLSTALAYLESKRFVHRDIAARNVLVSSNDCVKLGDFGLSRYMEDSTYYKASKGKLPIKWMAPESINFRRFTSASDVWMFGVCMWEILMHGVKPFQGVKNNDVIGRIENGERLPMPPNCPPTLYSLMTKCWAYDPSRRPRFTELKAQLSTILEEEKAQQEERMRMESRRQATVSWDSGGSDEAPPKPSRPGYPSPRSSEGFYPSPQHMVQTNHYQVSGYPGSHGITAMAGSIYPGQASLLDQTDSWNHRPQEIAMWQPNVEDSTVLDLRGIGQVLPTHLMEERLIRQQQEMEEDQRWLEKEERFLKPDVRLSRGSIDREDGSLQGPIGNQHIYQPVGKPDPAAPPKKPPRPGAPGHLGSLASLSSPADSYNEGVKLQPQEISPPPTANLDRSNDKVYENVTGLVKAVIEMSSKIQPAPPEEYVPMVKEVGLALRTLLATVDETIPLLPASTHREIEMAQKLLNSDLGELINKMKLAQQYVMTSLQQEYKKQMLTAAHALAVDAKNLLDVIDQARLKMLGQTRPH
# [4] = tested on: Fibrinogen (Alexa647-labelled); experiment: fibrinogen binders on compound microarrays, profiling panel, artefact control for SMM control-protein annotation, biochemical, small-molecule microarray, 635/667 nm fluorescence (AID 1131); conditions: fibrinogen-A647 binding fluorescence, higher = more signal;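 further: z-score merges 667 nm fluorescence with per-spot signal-to-noise over triplicate slides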
# [5] = molecular target: Follistatin (Homo sapiens) (UniProt P19883); experiment: follistatin binders on small-molecule microarrays, primary screen, biochemical, small-molecule microarray, 635/667 nm fluorescence (AID 1132); conditions: FST binding, 635 nm fluorescence, higher = more signal
# Sequence of Follistatin (Homo sapiens) (P19883 whole entry, looked up): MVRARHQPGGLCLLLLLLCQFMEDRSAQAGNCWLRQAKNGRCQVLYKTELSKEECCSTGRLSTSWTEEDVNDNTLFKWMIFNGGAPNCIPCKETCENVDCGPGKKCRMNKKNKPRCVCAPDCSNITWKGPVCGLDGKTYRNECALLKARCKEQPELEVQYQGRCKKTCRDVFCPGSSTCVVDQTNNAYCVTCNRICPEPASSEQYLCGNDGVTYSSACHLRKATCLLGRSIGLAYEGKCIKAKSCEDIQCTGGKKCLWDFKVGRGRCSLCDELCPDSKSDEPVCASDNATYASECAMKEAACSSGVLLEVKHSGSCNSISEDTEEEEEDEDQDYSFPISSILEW
# [6] = molecular target: Fibroblast growth factor 2 (Homo sapiens) (UniProt P09038); experiment: FGF2 binders on small-molecule microarrays, primary screen, biochemical, small-molecule microarray, 635/667 nm fluorescence (AID 1133); conditions: small-molecule microarray binding, FGF2, fluorescence 635/667; higher = more signal
# Sequence of Fibroblast growth factor 2 (Homo sapiens) (P09038 whole entry, looked up): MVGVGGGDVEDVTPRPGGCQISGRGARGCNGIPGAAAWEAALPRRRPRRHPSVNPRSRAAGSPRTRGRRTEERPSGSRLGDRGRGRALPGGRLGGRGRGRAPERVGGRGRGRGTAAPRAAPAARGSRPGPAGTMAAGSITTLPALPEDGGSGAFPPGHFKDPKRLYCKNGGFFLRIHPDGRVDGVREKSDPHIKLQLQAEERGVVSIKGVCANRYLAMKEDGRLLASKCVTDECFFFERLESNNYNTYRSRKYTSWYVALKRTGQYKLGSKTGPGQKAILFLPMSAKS
# [7] = mitochondrial membrane potential change in A549 cells, profiling panel, cell-based, JC-1 fluorescence, basal, 24 h, 100 nL (AID 1138); conditions: higher = more signal;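 further: A549 lung adenocarcinoma cells under basal conditions with no added stimulus; test concentration not given here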
# Lefty1 = Lefty1 binders on small-molecule microarrays, primary screen, biochemical, small-molecule microarray, 635/667 nm fluorescence (AID 1139); conditions: small-molecule microarray binding, fluorescence 635/667; higher = more signal
# [8] = tested on: wheat germ agglutinin (Triticum aestivum), Alexa647-labelled; experiment: wheat germ agglutinin binders on compound microarrays, profiling panel, artefact control for SMM control-protein annotation, biochemical, small-molecule microarray, 635/667 nm fluorescence (AID 1140); conditions: WGA-A647 binding, 635 nm fluorescence, higher = more signal;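 further: score merges 667 nm feature emission with signal to noise over triplicate slides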
# [9] = molecular target: Luciferin 4-monooxygenase (Photinus pyralis) (UniProt P08659); experiment: firefly luciferase enzyme inhibitors, primary screen, biochemical, luminescence, purified enzyme, 2006 set (AID 1141); conditions: SteadyGlo luminescence, 30 min, higher = more signal, called active from +8 up or from −8 down;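 further: cell-free assay with purified firefly luciferase at 100 ng per well in PBS; test concentration not given here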
# Sequence of Luciferin 4-monooxygenase (Photinus pyralis) (P08659 whole entry, looked up): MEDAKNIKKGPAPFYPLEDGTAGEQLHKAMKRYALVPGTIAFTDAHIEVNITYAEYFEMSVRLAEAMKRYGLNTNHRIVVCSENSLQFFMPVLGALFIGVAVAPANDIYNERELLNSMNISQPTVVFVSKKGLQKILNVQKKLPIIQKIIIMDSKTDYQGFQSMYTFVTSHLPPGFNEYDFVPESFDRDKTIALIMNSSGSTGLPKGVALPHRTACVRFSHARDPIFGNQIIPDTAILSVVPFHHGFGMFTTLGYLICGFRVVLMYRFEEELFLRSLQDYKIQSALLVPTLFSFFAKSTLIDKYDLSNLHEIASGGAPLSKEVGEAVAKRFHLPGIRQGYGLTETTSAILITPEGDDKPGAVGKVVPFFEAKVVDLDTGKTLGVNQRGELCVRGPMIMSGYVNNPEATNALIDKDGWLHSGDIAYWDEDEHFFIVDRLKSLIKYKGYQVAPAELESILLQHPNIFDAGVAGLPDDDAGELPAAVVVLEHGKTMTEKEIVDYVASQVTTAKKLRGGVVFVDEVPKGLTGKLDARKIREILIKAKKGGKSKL
# [10] = tested on: Wnt5a (protein binding on small-molecule microarray); experiment: Wnt5a binders on small-molecule microarray, primary screen, biophysical, 635/667 nm fluorescence (AID 1142); conditions: 635 nm fluorescence, higher = more signal;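 further: fluorescence read at 667 nm with signal to noise per printed feature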
# [11] = cell viability in Huh7 cells, primary screen, cytotoxicity control for HCV replication inhibitor project, CellTiter-Glo luminescence, basal, 48 h (AID 1143); conditions: Huh7 HCV replicon, higher = more signal, called active from +8 up or from −8 down;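 further: Huh7 hepatoma cells carrying a hepatitis C replication reporter with no stimulus; test concentration not given here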
# [12] = P. aeruginosa biofilm formation inhibitors, primary screen, PAO1 strain, BacTiter-Glo luminescence, LB-PBS (AID 1144); conditions: 12 h, higher = more signal
# [13] = CREB reporter modulators without forskolin, primary screen, cell-based, PC12, CRE-LacZ reporter, unstimulated (AID 1145); conditions: no forskolin, luminescence, 4.5 h, higher = more signal, called active from +8 up or from −8 down
# [14] = CREB reporter modulators under forskolin, primary screen, cell-based, PC12, CRE-LacZ reporter, forskolin-stimulated (AID 1146); conditions: luminescence, 4.5 h, higher = more signal, called active from +8 up or from −8 down;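 further: PC12 cells with 6xCRE LacZ reporter stimulated by forskolin 10 µM; beta-galactosidase reporter signal reflecting CREB driven transcription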
# [15] = molecular target: Streptavidin (Streptomyces avidinii) (UniProt P22629); experiment: streptavidin binders on small-molecule microarray, primary screen, artefact control for SMM compound annotation, biophysical, 635/667 nm fluorescence (AID 1147); conditions: streptavidin binding, higher = more signal;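 further: signal reflects streptavidin binding to arrayed compounds as a control protein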
# Sequence of Streptavidin (Streptomyces avidinii) (P22629 whole entry, looked up): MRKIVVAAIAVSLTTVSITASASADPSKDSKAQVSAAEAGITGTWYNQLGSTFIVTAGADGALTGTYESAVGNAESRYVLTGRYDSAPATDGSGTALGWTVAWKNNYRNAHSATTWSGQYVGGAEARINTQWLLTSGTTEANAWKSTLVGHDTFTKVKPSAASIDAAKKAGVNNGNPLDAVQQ
# [16] = small-molecule binders of probe aInhba, primary screen, biochemical, small-molecule microarray, 635/667 nm fluorescence (AID 1148); conditions: higher = more signal;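 further: score merges 667nm spot fluorescence with signal-to-noise for antibody binding to printed compounds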
# Torsin-1A (Homo sapiens) [17] = molecular target: Torsin-1A (Homo sapiens) (UniProt O14656); experiment: torsin A binders from cell lysate, primary screen, small-molecule microarray, wild-type, 635/667 nm (AID 1149); conditions: COS7 hTOR1A-WT lysate, 635 nm fluorescence, higher = more signal
# Sequence of Torsin-1A (Homo sapiens) (O14656 whole entry, looked up): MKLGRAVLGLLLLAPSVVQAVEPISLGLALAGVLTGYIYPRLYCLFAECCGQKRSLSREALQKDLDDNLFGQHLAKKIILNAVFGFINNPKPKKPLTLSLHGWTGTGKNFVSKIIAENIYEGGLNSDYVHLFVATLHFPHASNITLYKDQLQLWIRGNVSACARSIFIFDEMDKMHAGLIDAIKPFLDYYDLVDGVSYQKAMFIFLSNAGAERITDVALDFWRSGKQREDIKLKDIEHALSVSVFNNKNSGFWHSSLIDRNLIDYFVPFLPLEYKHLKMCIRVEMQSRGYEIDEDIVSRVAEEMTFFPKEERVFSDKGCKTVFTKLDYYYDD
# Torsin-1A (Homo sapiens) [18] = molecular target: Torsin-1A (Homo sapiens) (UniProt O14656); experiment: small-molecule binders of mutant TOR1A in lysate, primary screen, cell lysate, small-molecule microarray, COS7 lysate, 635/667 nm fluorescence (AID 1150); conditions: COS7 hTOR1A mutant lysate, 635 nm fluorescence, higher = more signal;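 further: score pools 667 nm emission and signal to noise measuring lysate protein binding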
# [19] = tested on: Sonic hedgehog protein (Shh); experiment: small-molecule binders of Shh protein, primary screen, biochemical, small-molecule microarray, 635/667 nm fluorescence (AID 1151); conditions: small-molecule microarray binding, 635 nm fluorescence; higher = more signal;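 further: Shh protein binding to compounds spotted on small-molecule microarray slides; score combines spot fluorescence intensity with signal-to-noise across triplicate slides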
SMILES,composite z-score [1],composite z-score [2],composite z-score [3],composite z-score [4],composite z-score [5],composite z-score [6],z-score [7],composite z-score (Lefty1),composite z-score [8],z-score [9],composite z-score [10],z-score [11],z-score [12],z-score [13],z-score [14],composite z-score [15],composite z-score [16],composite z-score (Torsin-1A (Homo sapiens) [17]),composite z-score (Torsin-1A (Homo sapiens) [18]),composite z-score [19]
C=CCC(OC(C)=O)[C@@H]1[C@@H](N(Cc2ccc(-c3cccc(C(F)(F)F)c3)o2)C(=O)Cc2ccc(F)cc2)c2cc(OCCCO)ccc2N1C(=O)Cc1ccc(OC)cc1 (stereo not given in full),-0.775,-2.07,-0.572,-0.0256,0.346,-0.308,0.812,-0.0727,0.114,0.175 (inactive),-0.186,-0.705 (inactive),-1.63 (inactive),0.236 (inactive),0.239 (inactive),-1.07,-0.183,-2.21,-0.945,0.392
CC1CC/C=C\[C@H]2OC34C=CCN(Cn5nnc6ccccc65)C(=O)[C@H]3N(C(CO)C(C)C)C(=O)[C@@H]4C2C(=O)O1 (stereo not given in full),1.63,0.19,0.0406,0.422,-0.311,-0.464,-0.408,-0.2,1.09,0.178 (inactive),-0.347,0.154 (inactive),-0.246 (inactive),-1.03 (inactive),-1.05 (inactive),-0.24,-0.159,-1.45,-1.12,0.627
C=CC[C@]1(C(=O)NCCCOC)N=C(c2ccc(OCCCO)cc2)O[C@H]1c1ccccc1N=[N+]=[N-],2.54,1.22,0.143,0.967,1.26,1.28,0.688,-0.397,0.542,-8.19 (active),0.485,-2.57 (inactive),-0.742 (inactive),2.14 (inactive),-1.5 (inactive),1.39,0.611,0.0108,0.878,-0.477
C=CCNC(=O)[C@H]1[C@@H]2C(=O)O[C@@H](c3ccccc3)[C@@H](c3ccccc3)N2[C@@H](c2ccc(OCCO)cc2)[C@]12C(=O)N(C(=O)OCCOC)c1ccccc12,2.75,1.25,0.389,0.962,1.33,1.53,-0.134,0.807,0.789,0.122 (inactive),0.25,-2.05 (inactive),-0.478 (inactive),0.802 (inactive),9.23 (active),0.614,0.0925,0.895,0.497,1.95
O=C1C2C=CC(C(O)C(c3ccccc3)c3ccccc3)N(n3cnnc3)C2C(=O)N1Cc1ccccc1 (stereo not given),0.305,1.21,0.638,0.977,0.552,1.54,-0.806,0.0063,0.131,1.01 (inactive),0.159,-0.0706 (inactive),0.738 (inactive),0.182 (inactive),0.202 (inactive),1.12,0.057,0.0613,0.142,-0.0479
CN1C2C=C(CCCO)C(C3C(=O)N(C(N)=O)C(=O)C32)C1c1ccc(CN2CCCC2)cc1 (stereo not given),0.161,-0.697,-0.311,-0.929,-0.0168,0.0692,-0.637,-0.484,-0.0816,0.73 (inactive),0.269,1.23 (inactive),-0.938 (inactive),-0.83 (inactive),1.31 (inactive),-0.411,-0.299,-0.14,-0.266,-0.138
O=C1c2ccccc2[C@](Cc2ccccc2I)(C(=O)NC2CC2)[C@H](c2ccc(CO)cc2)N1Cc1ccccc1,-0.025,0.0081,-0.186,0.471,0.885,1.16,-0.194,-0.502,0.322,0.873 (inactive),0.384,-2.11 (inactive),-1.02 (inactive),-0.179 (inactive),0.0053 (inactive),-0.248,0.0633,0.189,0.7,0.192
O=C1[C@H]2C=C(Br)[C@H](C[C@@H]2OCCCCO)[C@@]12CO2,-0.0684,-0.123,-0.14,-0.0973,0.324,0.108,0.137,0.17,0.0889,0.469 (inactive),-0.0251,0.722 (inactive),0.56 (inactive),0.22 (inactive),0.533 (inactive),0.0247,0.104,0.411,0.53,0.31
COCCOC(=O)N1C(=O)[C@@]2(c3cc(C#CC4=CCCCC4)ccc31)[C@H](C(=O)Nc1nc3ccccc3s1)[C@H]1C(=O)O[C@H](c3ccccc3)[C@H](c3ccccc3)N1[C@@H]2c1ccc(OCCO)cc1,0.424,1.07,0.147,0.192,1.18,0.898,-1.99,0.726,0.253,-5.3 (inactive),0.575,-1.49 (inactive),-1.07 (inactive),-0.258 (inactive),-0.47 (inactive),0.986,-0.0221,0.256,0.254,1.5
COC(=O)c1c(CC[C@@H](CO)NC(=O)N2CCC[C@H]2Cn2cc(-c3ccccn3)nn2)oc(C(C)=O)c1C(=O)OC,0.0014,0.282,0.16,-0.975,-0.0633,0.123,-0.53,0.427,0.0776,0.793 (inactive),-0.249,-1.44 (inactive),-0.95 (inactive),0.395 (inactive),-0.0037 (inactive),-0.281,-0.0178,0.0323,1.2,0.515
